# Positions count from the first letter of the chain named.
# Tests used:
# Test in all cases: PBM; 200 nM protein, PBS
# Conditions in all cases: dsDNA, one strand shown
# [1] = biological target: T1, VENTX (Homo sapiens, UniProt O95231 78-163, R121Q)
# T1 sequence: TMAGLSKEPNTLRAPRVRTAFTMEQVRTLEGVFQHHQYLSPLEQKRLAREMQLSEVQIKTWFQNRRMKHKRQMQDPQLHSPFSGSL
# [2] = biological target: T2, VENTX (Homo sapiens, UniProt O95231 78-163)
# T2 sequence: T1 sequence with Q44R
# [3] = biological target: T3, VENTX (Homo sapiens, UniProt O95231 78-163, Y115F)
# T3 sequence: T1 sequence with Y38F, Q44R
# [4] = biological target: ALX3 (Homo sapiens, UniProt O95076 139-225, N203Q)
# Sequence of ALX3 (Homo sapiens, UniProt O95076 139-225, N203Q) (O95076 139-225 N203Q): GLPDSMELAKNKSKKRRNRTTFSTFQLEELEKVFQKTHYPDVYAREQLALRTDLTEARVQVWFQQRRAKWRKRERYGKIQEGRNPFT
# [5] = biological target: ALX3 (Homo sapiens, UniProt O95076 139-225)
# Sequence of ALX3 (Homo sapiens, UniProt O95076 139-225) (O95076 139-225): as the sequence (O95076 139-225 N203Q) above, with Q65N counted along it
# [6] = biological target: VAX1 (Homo sapiens, UniProt Q5SQQ9 86-172)
# Sequence of VAX1 (Homo sapiens, UniProt Q5SQQ9 86-172) (Q5SQQ9 86-172): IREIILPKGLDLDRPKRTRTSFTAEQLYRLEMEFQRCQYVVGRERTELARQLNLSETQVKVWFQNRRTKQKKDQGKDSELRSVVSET
# [7] = biological target: ALX3 (Homo sapiens, UniProt O95076 139-225, L168Q)
# Sequence of ALX3 (Homo sapiens, UniProt O95076 139-225, L168Q) (O95076 139-225 L168Q): as the sequence (O95076 139-225 N203Q) above, with L30Q, Q65N counted along it
# [8] = biological target: ALX3 (Homo sapiens, UniProt O95076 139-225, L168V)
# Sequence of ALX3 (Homo sapiens, UniProt O95076 139-225, L168V) (O95076 139-225 L168V): as the sequence (O95076 139-225 N203Q) above, with L30V, Q65N counted along it
# [9] = biological target: VAX1 (Homo sapiens, UniProt Q5SQQ9 86-172, T142I)
# Sequence of VAX1 (Homo sapiens, UniProt Q5SQQ9 86-172, T142I) (Q5SQQ9 86-172 T142I): as the sequence (Q5SQQ9 86-172) above, with T57I counted along it
# [10] = biological target: ALX3 (Homo sapiens, UniProt O95076 139-225, N203S)
# Sequence of ALX3 (Homo sapiens, UniProt O95076 139-225, N203S) (O95076 139-225 N203S): as the sequence (O95076 139-225 N203Q) above, with Q65S counted along it
# [11] = biological target: VAX1 (Homo sapiens, UniProt Q5SQQ9 86-172, K157R)
# Sequence of VAX1 (Homo sapiens, UniProt Q5SQQ9 86-172, K157R) (Q5SQQ9 86-172 K157R): as the sequence (Q5SQQ9 86-172) above, with K72R counted along it
# [12] = biological target: HOXB6 (Homo sapiens, UniProt P17509 132-218, K202E)
# Sequence of HOXB6 (Homo sapiens, UniProt P17509 132-218, K202E) (P17509 132-218 K202E): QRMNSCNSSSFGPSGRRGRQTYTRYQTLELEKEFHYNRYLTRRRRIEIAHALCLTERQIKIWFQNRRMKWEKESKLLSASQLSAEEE
# [13] = biological target: HOXA2 (Homo sapiens, UniProt O43364 129-215, R185T)
# Sequence of HOXA2 (Homo sapiens, UniProt O43364 129-215, R185T) (O43364 129-215 R185T): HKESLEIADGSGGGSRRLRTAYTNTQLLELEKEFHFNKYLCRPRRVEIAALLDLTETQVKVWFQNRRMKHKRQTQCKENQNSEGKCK
# [14] = biological target: ALX1 (Homo sapiens, UniProt Q15699 118-204, L144V)
# Sequence of ALX1 (Homo sapiens, UniProt Q15699 118-204, L144V) (Q15699 118-204 L144V): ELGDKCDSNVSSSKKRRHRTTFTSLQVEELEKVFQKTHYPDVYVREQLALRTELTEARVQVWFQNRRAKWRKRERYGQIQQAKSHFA
# [15] = biological target: HOXA2 (Homo sapiens, UniProt O43364 129-215, R185K)
# Sequence of HOXA2 (Homo sapiens, UniProt O43364 129-215, R185K) (O43364 129-215 R185K): as the sequence (O43364 129-215 R185T) above, with T57K counted along it
# [16] = biological target: ALX1 (Homo sapiens, UniProt Q15699 118-204, L144R)
# Sequence of ALX1 (Homo sapiens, UniProt Q15699 118-204, L144R) (Q15699 118-204 L144R): as the sequence (Q15699 118-204 L144V) above, with V27R counted along it
# [17] = biological target: HOXA2 (Homo sapiens, UniProt O43364 129-215, Y150S)
# Sequence of HOXA2 (Homo sapiens, UniProt O43364 129-215, Y150S) (O43364 129-215 Y150S): as the sequence (O43364 129-215 R185T) above, with Y22S, T57R counted along it
# [18] = biological target: ALX1 (Homo sapiens, UniProt Q15699 118-204)
# Sequence of ALX1 (Homo sapiens, UniProt Q15699 118-204) (Q15699 118-204): as the sequence (Q15699 118-204 L144V) above, with V27L counted along it
# [19] = biological target: HOXA2 (Homo sapiens, UniProt O43364 129-215)
# Sequence of HOXA2 (Homo sapiens, UniProt O43364 129-215) (O43364 129-215): as the sequence (O43364 129-215 R185T) above, with T57R counted along it
# [20] = biological target: HOXB6 (Homo sapiens, UniProt P17509 132-218)
# Sequence of HOXB6 (Homo sapiens, UniProt P17509 132-218) (P17509 132-218): as the sequence (P17509 132-218 K202E) above, with E71K counted along it
# [21] = biological target: HOXA4 (Homo sapiens, UniProt Q00056 201-287, R217L)
# Sequence of HOXA4 (Q00056 201-287 R217L): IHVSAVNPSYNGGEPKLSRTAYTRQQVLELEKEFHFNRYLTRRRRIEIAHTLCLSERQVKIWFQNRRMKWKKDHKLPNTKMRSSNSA
# [22] = biological target: MSX2 (Homo sapiens, UniProt P35548 130-214, R199I)
# Sequence of MSX2 (Homo sapiens, UniProt P35548 130-214, R199I) (P35548 130-214 R199I): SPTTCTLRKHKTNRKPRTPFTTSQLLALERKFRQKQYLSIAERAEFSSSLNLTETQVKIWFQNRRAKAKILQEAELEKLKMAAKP
# [23] = biological target: MSX2 (Homo sapiens, UniProt P35548 130-214)
# Sequence of MSX2 (Homo sapiens, UniProt P35548 130-214) (P35548 130-214): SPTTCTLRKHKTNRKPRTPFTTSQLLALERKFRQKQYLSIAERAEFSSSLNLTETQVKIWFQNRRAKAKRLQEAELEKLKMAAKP
# [24] = biological target: MSX2 (Homo sapiens, UniProt P35548 130-214, F161Y)
# Sequence of MSX2 (Homo sapiens, UniProt P35548 130-214, F161Y) (P35548 130-214 F161Y): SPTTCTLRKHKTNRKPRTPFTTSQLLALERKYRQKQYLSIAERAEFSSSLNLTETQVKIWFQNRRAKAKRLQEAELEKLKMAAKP
sequence,measurement,setting,value
CCCATTAC,binding signal,[1],"11.4 upbm affinity estimate (log intensity, higher = more binding, comparable within an allelic series)"
same,binding signal,[2],"12.4 upbm affinity estimate (log intensity, higher = more binding, comparable within an allelic series)"
same,binding signal,[3],"11.2 upbm affinity estimate (log intensity, higher = more binding, comparable within an allelic series)"
CCAAGGGC,binding signal,[1],"8.09 upbm affinity estimate (log intensity, higher = more binding, comparable within an allelic series)"
same,binding signal,[2],"8.33 upbm affinity estimate (log intensity, higher = more binding, comparable within an allelic series)"
same,binding signal,[3],"8.21 upbm affinity estimate (log intensity, higher = more binding, comparable within an allelic series)"
AGCGTGCC,binding signal,[1],"8.06 upbm affinity estimate (log intensity, higher = more binding, comparable within an allelic series)"
same,binding signal,[2],"7.96 upbm affinity estimate (log intensity, higher = more binding, comparable within an allelic series)"
same,binding signal,[3],"8.06 upbm affinity estimate (log intensity, higher = more binding, comparable within an allelic series)"
same,binding signal,[4],"7.73 upbm affinity estimate (log intensity, higher = more binding, comparable within an allelic series)"
same,binding signal,[5],"7.88 upbm affinity estimate (log intensity, higher = more binding, comparable within an allelic series)"
same,binding signal,[6],"7.14 upbm affinity estimate (log intensity, higher = more binding, comparable within an allelic series)"
same,binding signal,[7],"7.81 upbm affinity estimate (log intensity, higher = more binding, comparable within an allelic series)"
same,binding signal,[8],"7.81 upbm affinity estimate (log intensity, higher = more binding, comparable within an allelic series)"
same,binding signal,[9],"7.18 upbm affinity estimate (log intensity, higher = more binding, comparable within an allelic series)"
same,binding signal,[10],"7.76 upbm affinity estimate (log intensity, higher = more binding, comparable within an allelic series)"
same,binding signal,[11],"7.13 upbm affinity estimate (log intensity, higher = more binding, comparable within an allelic series)"
GCCCAGGC,binding signal,[1],"7.88 upbm affinity estimate (log intensity, higher = more binding, comparable within an allelic series)"
same,binding signal,[2],"7.61 upbm affinity estimate (log intensity, higher = more binding, comparable within an allelic series)"
same,binding signal,[3],"7.8 upbm affinity estimate (log intensity, higher = more binding, comparable within an allelic series)"
same,binding signal,[12],"8.91 upbm affinity estimate (log intensity, higher = more binding, comparable within an allelic series)"
same,binding signal,[13],"6.96 upbm affinity estimate (log intensity, higher = more binding, comparable within an allelic series)"
same,binding signal,[14],"6.2 upbm affinity estimate (log intensity, higher = more binding, comparable within an allelic series)"
same,binding signal,[4],"7.68 upbm affinity estimate (log intensity, higher = more binding, comparable within an allelic series)"
same,binding signal,[15],"10 upbm affinity estimate (log intensity, higher = more binding, comparable within an allelic series)"
same,binding signal,[16],"6.3 upbm affinity estimate (log intensity, higher = more binding, comparable within an allelic series)"
same,binding signal,[5],"7.31 upbm affinity estimate (log intensity, higher = more binding, comparable within an allelic series)"
same,binding signal,[7],"7.59 upbm affinity estimate (log intensity, higher = more binding, comparable within an allelic series)"
same,binding signal,[8],"7.69 upbm affinity estimate (log intensity, higher = more binding, comparable within an allelic series)"
same,binding signal,[17],"10.3 upbm affinity estimate (log intensity, higher = more binding, comparable within an allelic series)"
same,binding signal,[18],"6.12 upbm affinity estimate (log intensity, higher = more binding, comparable within an allelic series)"
same,binding signal,[10],"7.71 upbm affinity estimate (log intensity, higher = more binding, comparable within an allelic series)"
same,binding signal,[19],"7.01 upbm affinity estimate (log intensity, higher = more binding, comparable within an allelic series)"
same,binding signal,[20],"8.63 upbm affinity estimate (log intensity, higher = more binding, comparable within an allelic series)"
CCCGTCCG,binding signal,[1],"7.93 upbm affinity estimate (log intensity, higher = more binding, comparable within an allelic series)"
same,binding signal,[2],"7.94 upbm affinity estimate (log intensity, higher = more binding, comparable within an allelic series)"
same,binding signal,[3],"7.87 upbm affinity estimate (log intensity, higher = more binding, comparable within an allelic series)"
same,binding signal,[4],"7.62 upbm affinity estimate (log intensity, higher = more binding, comparable within an allelic series)"
same,binding signal,[5],"7.58 upbm affinity estimate (log intensity, higher = more binding, comparable within an allelic series)"
same,binding signal,[7],"7.67 upbm affinity estimate (log intensity, higher = more binding, comparable within an allelic series)"
same,binding signal,[8],"7.65 upbm affinity estimate (log intensity, higher = more binding, comparable within an allelic series)"
same,binding signal,[10],"7.6 upbm affinity estimate (log intensity, higher = more binding, comparable within an allelic series)"
AAATATCT,binding signal,[1],"9.87 upbm affinity estimate (log intensity, higher = more binding, comparable within an allelic series)"
same,binding signal,[2],"10 upbm affinity estimate (log intensity, higher = more binding, comparable within an allelic series)"
same,binding signal,[3],"9.74 upbm affinity estimate (log intensity, higher = more binding, comparable within an allelic series)"
CTCGTGGC,binding signal,[1],"8.11 upbm affinity estimate (log intensity, higher = more binding, comparable within an allelic series)"
same,binding signal,[2],"8.09 upbm affinity estimate (log intensity, higher = more binding, comparable within an allelic series)"
same,binding signal,[3],"8.12 upbm affinity estimate (log intensity, higher = more binding, comparable within an allelic series)"
ACCTATTA,binding signal,[1],"11.4 upbm affinity estimate (log intensity, higher = more binding, comparable within an allelic series)"
same,binding signal,[2],"12 upbm affinity estimate (log intensity, higher = more binding, comparable within an allelic series)"
same,binding signal,[3],"11.1 upbm affinity estimate (log intensity, higher = more binding, comparable within an allelic series)"
GCTTATTA,binding signal,[1],"10.2 upbm affinity estimate (log intensity, higher = more binding, comparable within an allelic series)"
same,binding signal,[2],"10.8 upbm affinity estimate (log intensity, higher = more binding, comparable within an allelic series)"
same,binding signal,[3],"10.3 upbm affinity estimate (log intensity, higher = more binding, comparable within an allelic series)"
same,binding signal,[13],"10.9 upbm affinity estimate (log intensity, higher = more binding, comparable within an allelic series)"
same,binding signal,[15],"12.2 upbm affinity estimate (log intensity, higher = more binding, comparable within an allelic series)"
same,binding signal,[17],"10.7 upbm affinity estimate (log intensity, higher = more binding, comparable within an allelic series)"
same,binding signal,[19],"10.7 upbm affinity estimate (log intensity, higher = more binding, comparable within an allelic series)"
CGTCCTCC,binding signal,[1],"8.1 upbm affinity estimate (log intensity, higher = more binding, comparable within an allelic series)"
same,binding signal,[2],"8.19 upbm affinity estimate (log intensity, higher = more binding, comparable within an allelic series)"
same,binding signal,[3],"8.16 upbm affinity estimate (log intensity, higher = more binding, comparable within an allelic series)"
same,binding signal,[14],"6.55 upbm affinity estimate (log intensity, higher = more binding, comparable within an allelic series)"
same,binding signal,[16],"6.64 upbm affinity estimate (log intensity, higher = more binding, comparable within an allelic series)"
same,binding signal,[18],"6.6 upbm affinity estimate (log intensity, higher = more binding, comparable within an allelic series)"
CCATTAGC,binding signal,[1],"12.2 upbm affinity estimate (log intensity, higher = more binding, comparable within an allelic series)"
same,binding signal,[2],"12.9 upbm affinity estimate (log intensity, higher = more binding, comparable within an allelic series)"
same,binding signal,[3],"11.9 upbm affinity estimate (log intensity, higher = more binding, comparable within an allelic series)"
same,binding signal,[13],"12.3 upbm affinity estimate (log intensity, higher = more binding, comparable within an allelic series)"
same,binding signal,[21],"11.4 upbm affinity estimate (log intensity, higher = more binding, comparable within an allelic series)"
same,binding signal,[15],"13.1 upbm affinity estimate (log intensity, higher = more binding, comparable within an allelic series)"
same,binding signal,[17],"10.6 upbm affinity estimate (log intensity, higher = more binding, comparable within an allelic series)"
same,binding signal,[19],"12 upbm affinity estimate (log intensity, higher = more binding, comparable within an allelic series)"
same,binding signal,[11],"12.4 upbm affinity estimate (log intensity, higher = more binding, comparable within an allelic series)"
CCTGGCTC,binding signal,[1],"8.01 upbm affinity estimate (log intensity, higher = more binding, comparable within an allelic series)"
same,binding signal,[2],"8.1 upbm affinity estimate (log intensity, higher = more binding, comparable within an allelic series)"
same,binding signal,[3],"8.06 upbm affinity estimate (log intensity, higher = more binding, comparable within an allelic series)"
same,binding signal,[22],"9.46 upbm affinity estimate (log intensity, higher = more binding, comparable within an allelic series)"
same,binding signal,[23],"9.51 upbm affinity estimate (log intensity, higher = more binding, comparable within an allelic series)"
same,binding signal,[24],"9.47 upbm affinity estimate (log intensity, higher = more binding, comparable within an allelic series)"
CAGAGGGC,binding signal,[1],"8.16 upbm affinity estimate (log intensity, higher = more binding, comparable within an allelic series)"
same,binding signal,[2],"8.02 upbm affinity estimate (log intensity, higher = more binding, comparable within an allelic series)"
same,binding signal,[3],"8.12 upbm affinity estimate (log intensity, higher = more binding, comparable within an allelic series)"
same,binding signal,[12],"9.04 upbm affinity estimate (log intensity, higher = more binding, comparable within an allelic series)"
same,binding signal,[20],"9.01 upbm affinity estimate (log intensity, higher = more binding, comparable within an allelic series)"
CCTGCTGC,binding signal,[1],"8.37 upbm affinity estimate (log intensity, higher = more binding, comparable within an allelic series)"
same,binding signal,[2],"8.45 upbm affinity estimate (log intensity, higher = more binding, comparable within an allelic series)"
same,binding signal,[3],"8.42 upbm affinity estimate (log intensity, higher = more binding, comparable within an allelic series)"
same,binding signal,[12],"9.18 upbm affinity estimate (log intensity, higher = more binding, comparable within an allelic series)"
same,binding signal,[20],"9.23 upbm affinity estimate (log intensity, higher = more binding, comparable within an allelic series)"
GCCCCCCC,binding signal,[1],"8.24 upbm affinity estimate (log intensity, higher = more binding, comparable within an allelic series)"
same,binding signal,[2],"8.18 upbm affinity estimate (log intensity, higher = more binding, comparable within an allelic series)"
same,binding signal,[3],"8.34 upbm affinity estimate (log intensity, higher = more binding, comparable within an allelic series)"
same,binding signal,[13],"7.05 upbm affinity estimate (log intensity, higher = more binding, comparable within an allelic series)"
same,binding signal,[15],"9.94 upbm affinity estimate (log intensity, higher = more binding, comparable within an allelic series)"
same,binding signal,[17],"10.3 upbm affinity estimate (log intensity, higher = more binding, comparable within an allelic series)"
same,binding signal,[19],"7.28 upbm affinity estimate (log intensity, higher = more binding, comparable within an allelic series)"

# Reference: publication PMC11006913
